Hit rate of the full screen: of about 2,300 compounds, about 1,100 (48%) were called active. The rule behind the calls is not given here. The set was probably picked from earlier hits. Some of the results follow. Entries with a potency or affinity are not part of this list.

The assay can be described thus: inhibitors in S. typhi counter-screen strain, dose response, counter-screen for PhoP regulon inhibitor project, fluorescence, 4 h (AID 2384). The conditions noted are these: S. typhi GFP reporter counter-screen; series mostly up to 150 µM; inhibition: at the top concentration. (In general: Counterscreens check selectivity or assay interference.)
For `CC(C)[C@H](NC(=O)c1ccccc1Cl)C(=O)Nc1nc(-c2ccccn2)cs1`, the “inhibition” value was 6.8% (inactive).

With `O=C(Nc1ccncc1)c1cc(-c2ccccn2)nc2ccccc12`, the “inhibition” value was 3.75% (inactive).

`Cn1cc(S(=O)(=O)Nc2ccc(OC(F)(F)F)cc2)c(=O)n(C)c1=O`: the “inhibition” value is 2.31% (inactive).

With `CC(C)NC(=O)CN1CCN(Cc2nc(C(c3ccccc3)c3ccccc3)no2)CC1`, the “inhibition” value was 9.52% (inactive).

`COc1c(C(=O)N2CCCC2)ccc2ccccc12`: the “inhibition” value was -8.29% (inactive).

As for `CCN1CCN(C(=O)/C=C/c2cccc(Cl)c2)CC1`, the “inhibition” value was 38.5% (inactive).

For `O=C(O)c1cc2cc(F)ccc2[nH]1`, the “inhibition” value is -16.8% (inactive).

Turning to `CCN1CCN(C(=O)Cc2coc3cc(C)cc(C)c23)CC1`, the “inhibition” value was 6.4% (inactive).

Turning to `COc1ccc2c(C(=O)CCl)c[nH]c2c1`, the “inhibition” value was 2.29% (inactive).

As to `Cc1c(Cl)cccc1NC(=O)C1CCN(S(C)(=O)=O)CC1`, the “inhibition” value is -31.6% (inactive).

Regarding `COc1cccc(OC)c1C(=O)Nc1ccc(N2CCN(S(C)(=O)=O)CC2)cc1`, the “inhibition” value is 16.1% (inactive).

For the compound `COCc1ccc(C(=O)Nc2ccc(C(=O)O)cc2)o1`, the “inhibition” value is 33.9% (inactive).

For `CCOC(=O)Cc1[nH]nc2c1C(c1ccoc1)C(C#N)=C(N)O2` (centres undefined), the “inhibition” value was 16.3% (inactive).

For the compound `O=C1c2ccccc2C(=O)C1(CO)c1ccc(OC(F)F)cc1`, the “inhibition” value was 10.6% (inactive).

In the case of `O=c1c2ccccc2nc(-c2cccc(Cl)c2)n1O`, the “inhibition” value was 18.7% (inactive).

Turning to `COc1ccc(C(=O)O/N=C2\C(=O)N(C)c3ccccc32)cc1`, the “inhibition” value was -11.3% (inactive).

Consider `CC(=O)NCCn1c(SCc2ccccc2C)nc2ccccc2c1=O`, for which the “inhibition” value was -10.7% (inactive).

Take `Cc1nc(SCC(=O)N2c3ccccc3Sc3ccccc32)n[nH]1`: the “inhibition” value is -16.7% (inactive).

`Cc1ccn2cc(C(=O)Nc3nnc(C)s3)nc2c1`: the “inhibition” value is -9.14% (inactive).

Consider `Cc1cccc(N/N=C/c2ccc(O)c(O)c2O)c1`, for which the “inhibition” value was 38.9% (inactive).

`O=C(NCCO)C(=O)c1c(-c2ccc(Cl)cc2)cc2ccccn12`: the “inhibition” value was -15.4% (inactive).

Turning to `CC(C)c1ccc(C2C(C#N)=C(N)Oc3c2oc(CO)cc3=O)cc1` (centres undefined), the “inhibition” value was -1.23% (inactive).

In the case of `COc1ccc(NS(=O)(=O)c2cccc(NC(=O)c3ccccn3)c2)cc1`, the “inhibition” value was -6.56% (inactive).

As for `CCN(CC)CCNC(=O)c1cccc(NC(=O)C(=O)c2cc(Br)ccc2NC(C)=O)c1`, the “inhibition” value was -5.6% (inactive).

For the compound `O=C(NC(=C(Cl)Cl)S(=O)(=O)c1ccc(Cl)cc1)c1ccccc1`, the “inhibition” value is -8.31% (inactive).

Consider `O=C(Nc1ccccc1)Nc1cccc(Cl)c1`, for which the “inhibition” value is 14.8% (inactive).

With `CCCN1C(=O)c2ccc(C(=O)Nc3nccs3)cc2C1=O`, the “inhibition” value was -20.2% (inactive).

As to `O=C(CCl)Nc1nccs1`, the “inhibition” value is 28.1% (inactive).

For the compound `O=C(NCc1cccnc1)c1ccc(Cl)cc1[N+](=O)[O-]`, the “inhibition” value is -24.5% (inactive).

For the compound `Nc1ccc(S(=O)(=O)Nc2nccs2)cc1`, the “inhibition” value is -15.3% (inactive).

Take `O=C(NCc1ccco1)c1ccc2c(c1)N(Cc1ccccc1)CCS2`: the “inhibition” value is -4.41% (inactive).

Take `CN1C(=O)/C(=C/c2cccc(Cl)c2)Sc2ccc(C(=O)N3CCCC3)cc21`: the “inhibition” value was 3.12% (inactive).

As to `O=C(COC(=O)/C=C/c1cccc(C(F)(F)F)c1)NCc1ccccc1`, the “inhibition” value is -4.38% (inactive).

Take `CCC(=O)Nc1nc(C)c(C(=O)N2CCCCC2)s1`: the “inhibition” value is 9.2% (inactive).

As for `O=C1c2ccccc2C(=O)N1CCC(c1ccccc1)c1ccco1` (centres undefined), the “inhibition” value was -5.55% (inactive).

With `CCc1ccccc1NC(=O)c1onc(C)c1Cl`, the “inhibition” value is -5.45% (inactive).

As to `CC1(C)CC(=O)C2=C(C1)N(c1ccc(F)cc1)C(=O)CC2c1ccsc1` (centres undefined), the “inhibition” value is -21.1% (inactive).

`CCc1cc(CNC(=O)C2CCC(=O)N(Cc3cccc(F)c3)C2)on1` (centres undefined): the “inhibition” value is -24.2% (inactive).

In the case of `Fc1ccccc1CSc1ccc(-c2ccco2)nn1`, the “inhibition” value was -12.9% (inactive).

As to `COc1cccc(NC(=O)CSc2nncn2-c2ccccn2)c1`, the “inhibition” value was -7.4% (inactive).

As to `CCN1CCN(c2nc3ccccc3nc2C(C#N)S(=O)(=O)c2ccc(C)cc2)CC1` (centres undefined), the “inhibition” value was 16.5% (inactive).

For the compound `CCCCn1c(NCc2ccccc2NS(=O)(=O)c2ccc(C)cc2)nc2ccccc21`, the “inhibition” value was -17.6% (inactive).

As to `N#CCCn1c2ccccc2c2nc3ccccc3nc21`, the “inhibition” value is -2.6% (inactive).

On to `Cc1cccc(S(=O)(=O)c2c(N)n(/N=C/c3ccccc3)c3nc4ccccc4nc23)c1`, for which the “inhibition” value is 8.36% (inactive).

With `CCCN(CCC)c1nc(C)cc(C(C#N)c2nc3ccccc3o2)n1` (centres undefined), the “inhibition” value is -11.1% (inactive).

In the case of `CS(=O)(=O)c1cnc2c(-c3ccsc3)cnn2c1N`, the “inhibition” value was 2.48% (inactive).

`CS(=O)(=O)c1cnc2c(-c3ccc(F)cc3)cnn2c1N`: the “inhibition” value was 5.15% (inactive).

For `Cc1ccc(OCC(O)Cn2c(N)nc3c2c(=O)n(C)c(=O)n3C)cc1` (centres undefined), the “inhibition” value was 9.77% (inactive).

Turning to `C=C(C)Cn1c(-c2ccc(OC)cc2)nc2ccccc21`, the “inhibition” value is -14.9% (inactive).

For the compound `CC(C)Cc1nc(N2CCOCC2)c(C#N)c2c1COC(C)(C)C2`, the “inhibition” value was 9.96% (inactive).

For the compound `C1CCC(n2nnnc2CN2CCN(C3CCCC3)CC2)CC1`, the “inhibition” value is -17.6% (inactive).

Regarding `CCCCC(=O)Nc1ccc(F)c(Cl)c1`, the “inhibition” value is 4.38% (inactive).

Take `CCN(CC)C(=O)C(=O)c1cn(CC(=O)N2CCc3ccccc3C2)c2ccccc12`: the “inhibition” value was 14.3% (inactive).

For `Cc1ccccc1-c1ncc(CN2CCN(C3CCCC3)C(CCO)C2)cn1` (centres undefined), the “inhibition” value is -17.2% (inactive).

For `COc1cccc(/C=C/C(=O)c2cccc([N+](=O)[O-])c2)c1OC`, the “inhibition” value was 11% (inactive).

As to `COC(=O)c1ccc(OC(=O)c2cccnc2)cc1`, the “inhibition” value is 16.5% (inactive).

On to `COC(=O)c1cn(C(=O)c2ccco2)c2ccccc12`, for which the “inhibition” value is 14.2% (inactive).

With `COc1ccc(N(C(=O)c2cccnc2)S(=O)(=O)c2cccc([N+](=O)[O-])c2)cc1`, the “inhibition” value was -26% (inactive).

In the case of `O=C(On1c(-c2ccccc2)nc2ccccc2c1=O)c1ccco1`, the “inhibition” value is 33.5% (inactive).

Turning to `COc1ccc(C[C@H]2CN3C(=NC[C@H]3Cc3ccccc3)N2CCNC(=O)c2ccc(C)c(Br)c2)cc1`, the “inhibition” value was 32.1% (inactive).

For the compound `CCNC(=O)c1ccc(C2SCC(=O)N2CCc2ccccc2)cc1` (centres undefined), the “inhibition” value was 16.3% (inactive).

On to `Cc1ccc(NC(=O)CCNC(=O)c2ccccc2)cc1F`, for which the “inhibition” value was 22.2% (inactive).

With `Cc1ccnc(NC(=O)CCC(=O)N(CC(=O)NC2CCCCC2)C2CCCC2)c1`, the “inhibition” value is -6.73% (inactive).

Regarding `CCN1CCN(CC(=O)Nc2ccc(C)c(Br)c2)CC1`, the “inhibition” value was 28.8% (inactive).

For `CS(=O)(=O)N(CCc1ccccc1)CC(=O)Nc1ccc2c(c1)OCO2`, the “inhibition” value was 12.9% (inactive).

For the compound `COc1ccc2c(C(=O)CN(C)C3CCCCC3)c[nH]c2c1`, the “inhibition” value is 24.3% (inactive).

Regarding `O=C(CSCc1ccccc1)Nc1cccc(C(=O)Nc2ccc(C(=O)O)cc2)c1`, the “inhibition” value was 23.4% (inactive).

Take `CN1C2=CC=CC=CC2=[N+](C)C12C=CC(=[N+]([O-])[O-])C=C2[N+](=O)[O-]` (centres undefined): the “inhibition” value is 18.4% (inactive).

For the compound `Cc1cccc(/C(N)=N/OC(=O)N2CCOCC2)c1`, the “inhibition” value is -7.33% (inactive).

With `Cc1ccn2cc(-c3ccc4c(c3)NC(=O)CO4)nc2c1`, the “inhibition” value was -22.3% (inactive).

On to `CC(C)n1cnnc1SCC(=O)Nc1ccc(Br)cc1F`, for which the “inhibition” value was -11.7% (inactive).

Consider `N#Cc1ccc(-c2ccc(OCC(=O)NCCCN3CCCC3=O)cc2)cc1`, for which the “inhibition” value was 29.4% (inactive).

With `COc1ccc(-n2ncc3c(NCc4ccccn4)ncnc32)cc1`, the “inhibition” value was -13.1% (inactive).

Turning to `C1=C(CCNc2ncnc3c2[nH]c2ccccc23)CCCC1`, the “inhibition” value was 26.6% (inactive).

Usually inhibition stands for the drop in the measured response relative to a control, in per cent.

The record behind these values is PubChem BioAssay AID2384 (Southern Research Specialized Biocontainment Screening …, 2010).
